Laboratory results taken from PubChem BioAssay AID488969 (Vanderbilt High Throughput Screening Facility, 2010).
In all, about 110,000 compounds were measured (“z-score”: median about -0.1, highest 2% from about 2 on). What follows is part of a selection rich in the highest values, with near analogues and random picks from the rest. The source made the active and inactive calls.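 The calls were made as follows: active = z-score in the third read window above 3 or below -3; inactive = the rest.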

Each compound was assayed against Metabotropic glutamate receptor 8 (Rattus norvegicus) (UniProt P70579) (assay: rat mGluR8 modulators via GIRK flux, primary screen, cell-based, thallium flux, HTS (AID 488969)). Conditions: HEK293 rat mGluR8, GIRK (G protein-gated inwardly rectifying potassium channel) thallium flux, FluoZin2; at 10 µM; stronger effect = higher value; submaximal glutamate (EC20) added with thallium.
Sequence of Metabotropic glutamate receptor 8 (Rattus norvegicus) (P70579 whole entry, looked up): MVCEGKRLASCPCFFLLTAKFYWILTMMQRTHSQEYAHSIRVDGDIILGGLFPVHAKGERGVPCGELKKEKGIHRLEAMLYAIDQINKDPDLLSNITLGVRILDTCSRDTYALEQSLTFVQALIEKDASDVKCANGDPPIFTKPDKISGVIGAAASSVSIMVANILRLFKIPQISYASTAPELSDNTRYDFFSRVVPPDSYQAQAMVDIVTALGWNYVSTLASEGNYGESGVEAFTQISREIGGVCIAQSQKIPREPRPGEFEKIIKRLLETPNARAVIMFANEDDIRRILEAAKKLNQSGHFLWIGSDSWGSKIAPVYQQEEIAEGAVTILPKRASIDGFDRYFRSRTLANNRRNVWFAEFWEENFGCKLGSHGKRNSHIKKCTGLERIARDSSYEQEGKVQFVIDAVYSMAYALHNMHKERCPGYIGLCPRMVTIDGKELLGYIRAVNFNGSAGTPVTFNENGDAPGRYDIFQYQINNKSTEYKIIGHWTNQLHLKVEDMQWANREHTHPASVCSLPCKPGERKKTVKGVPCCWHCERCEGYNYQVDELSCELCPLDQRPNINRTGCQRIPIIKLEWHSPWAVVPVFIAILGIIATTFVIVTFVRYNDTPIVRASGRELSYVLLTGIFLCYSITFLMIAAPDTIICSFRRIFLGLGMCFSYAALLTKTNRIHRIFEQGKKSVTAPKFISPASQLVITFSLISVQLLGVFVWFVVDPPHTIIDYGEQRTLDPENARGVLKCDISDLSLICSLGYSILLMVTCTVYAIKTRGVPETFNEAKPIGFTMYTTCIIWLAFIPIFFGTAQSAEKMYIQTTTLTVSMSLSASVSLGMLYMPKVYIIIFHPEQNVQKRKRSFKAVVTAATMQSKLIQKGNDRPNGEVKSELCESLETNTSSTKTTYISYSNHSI

| Structure (SMILES) | z-score |
| --- | --- |
| c1ccc(-c2noc(CSc3nnnn3-c3ccccc3)n2)cc1 | 2.18 |
| O=C1NC(=O)/C(=C\c2ccc(Sc3ccc(Cl)cc3)o2)N1 | -0.263 |
| CC(=O)c1ccc(NC(=O)CSc2ccc(-c3ccc4c(c3)OCO4)nn2)cc1 | -0.125 |
| CCCC(=O)NC(Nc1cccc(C(F)(F)F)c1)C(Cl)(Cl)Cl (stereo not drawn) | -0.917 |
| Cc1ccc2nsnc2c1NC(=O)c1ccc2c(c1)OCCO2 | -0.679 |
| CC(Oc1ccc(Cl)cc1Cl)C(=O)NC(=S)N1CCc2ccccc21 (stereo not drawn) | 12.9 (active) |
| Cc1cc(N2CCN(c3ccccc3)CC2)nc(NCc2ccccc2)n1 | 3 |
| COc1cccc(C(C(=O)NC2CCCC2)N(Cc2ccco2)C(=O)c2ccco2)c1OC (stereo not drawn) | -0.188 |
| O=C(NCc1ccc(Cl)cc1Cl)C(=O)N1CCCCC1 | 0.112 |
| COc1ccc(N2C(=O)CC(c3ccc(OC(C)C)cc3)C2=O)cc1 (stereo not drawn) | -0.209 |
| O=C(COC(=O)CCCOc1ccc(Cl)cc1Cl)NCc1ccc(F)cc1 | -0.191 |
| COc1ccc(/C=N/n2c(N)nc(-c3ccccc3)c2-c2ccccc2)cc1 | -0.377 |
| CC(=O)N1CCN(S(=O)(=O)c2ccc(S(=O)(=O)NC3CC3)cc2)CC1 | 2.05 |
| CCOC(=O)Nc1sc2c(c1C(=O)OCC)CCC2 | 0.418 |
| COc1ccccc1N1C(=O)CCC1(C#N)c1ccc(Br)cc1 (stereo not drawn) | -0.14 |
| CC(C)CC(=O)NC(=S)Nc1ccc(Cl)cn1 | 2.96 |
| COC(=O)c1ccc(OC(=O)c2ccco2)cc1 | 0.696 |
| COc1cc(-c2nc(-c3ccc(NC(=O)c4ccc5c(c4)OCO5)cc3)no2)cc(OC)c1OC | 0.262 |
| O=C(Cn1nnc(-c2ccccc2)n1)N=Nc1c(O)[nH]c2ccccc12 | -0.0918 |
| OCCNc1ncnc2c1c(-c1ccccc1)c(-c1ccccc1)n2Cc1ccco1 | -0.463 |

| Structure (SMILES) | z-score |
| --- | --- |
| Fc1ccc(/C=C2\CCCC3=C2NC(=S)NC3c2ccc(F)cc2)cc1 (stereo not drawn) | -0.0195 |
| O=C(CN1C(=O)/C(=C\c2cccc(F)c2)Oc2ccccc21)N1CCN(c2ccccn2)CC1 | 0.117 |
| O=Cc1cn(CC(=O)N2CCOCC2)c2ccccc12 | -0.773 |
| COc1ccc(/C=C(\C#N)C(=O)Nc2cccnc2)cc1 | -0.0907 |
| CCCCC(=O)Nc1ncc2c(n1)CC(C)(C)CC2=O | 6.64 (active) |
| O=C(Nc1ccccc1)N1CCc2ccccc21 | -0.39 |
| C/C(Cl)=C\Cn1c(NCCCn2ccnc2)nc2c1c(=O)n(C)c(=O)n2C | -0.632 |
| Cc1ccccc1Nc1nc(N)nc(CSc2nc3ccccc3c(=O)n2C)n1 | 0.919 |
| CC(C)NC(=O)c1ccccc1N(Cc1ccccc1)S(C)(=O)=O | 0.373 |
| CCC1(C)CC(c2nc(-c3ccc(OC)cc3)cs2)CCS1 (stereo not drawn) | -0.645 |
| CCCCP(=O)(CCCC)CCP(=O)(c1ccccc1)c1ccccc1 | -0.667 |
| Cc1ccc(S(=O)(=O)c2ccc(C)cc2)cc1 | -0.487 |
| CC1(C)CC(=O)C=C(NCc2ccco2)C1 | -0.0748 |
| CCN1CCCC1CNC(=O)c1ccc(N2CCCC2=O)cc1 (stereo not drawn) | 1.38 |
| CCN(CC)S(=O)(=O)c1ccc(N2CCOCC2)c(NS(=O)(=O)c2cc(C(C)(C)C)ccc2C)c1 | -0.103 |
| COc1ccc(OC(C)C(=O)Nc2ccccc2C(F)(F)F)cc1 (stereo not drawn) | -0.114 |
| N#Cc1c(-c2cccnc2)c2c([nH]c1=S)CCCC2 | -0.285 |
| CC(OC(=O)CCCN1C(=O)c2ccccc2C1=O)C(=O)Nc1ncc(Cl)cc1Cl (stereo not drawn) | 2.08 |
| Cc1cc(NC(=O)CSc2nc(CC(C)(C)C)nc3c2c(=O)n(C)c(=O)n3C)no1 | -0.0135 |
| COc1ccc(/C(C)=N/NC(=O)c2ccc(CSc3cccc4cccnc34)cc2)cc1OC | -0.51 |

| Structure (SMILES) | z-score |
| --- | --- |
| Cc1ccc(/C=N/Nc2ncc(Cl)cc2Cl)s1 | 0.576 |
| O=C(Nc1ccc(Cl)cc1)Nc1ccccc1C(=O)NCc1ccco1 | -0.534 |
| CCCCNS(=O)(=O)c1ccc(S(=O)(=O)NCc2ccncc2)cc1 | 2.5 |
| COc1ccc(-n2cnc3cc(NC(=O)c4ccco4)ccc32)cc1 | -1.7 |
| O=C(O)CCC(=O)NNC(=O)c1cccc(Br)c1 | -0.13 |
| COc1ccc(-c2cc(C(F)(F)F)c(C#N)c(SCC(=O)Nc3nc(C)co3)n2)cc1 | -0.185 |
| Cc1ccc(Nc2c(-c3ccc(C)o3)nc3cnccn23)cc1 | 2.11 |
| CCNC(=S)NNC(=O)c1ccc(OC(F)F)cc1 | -0.194 |
| O=C(OCC1COc2ccccc2O1)c1c(F)cccc1F (stereo not drawn) | 0.396 |
| O=C(Nc1ccc2c(c1)OCO2)N1CCOCC1 | 0.476 |
| Cc1cccc(-n2c(C)nc3sccc3c2=O)c1 | 1.99 |
| N#CC(c1ccccc1)c1ccc2c(C(F)(F)F)cc(C(F)(F)F)nc2n1 (stereo not drawn) | 0.135 |
| CC(C)Cn1cc(C(=O)NC2CCN(Cc3ccccc3)CC2)c2c3ccccc3n(C)c2c1=O | -0.13 |
| CCOc1ccc(/C=N/NC(=O)c2ccccc2NC(=O)c2ccc(OC)cc2)cc1 | -0.0531 |
| CCCCN(CCCNC(=O)C1CCN(S(=O)(=O)N2CCOCC2)CC1)Cc1ccccc1 | 2.95 |
| CCCCSc1nc(C)nc2c1c(=O)n(C)c(=O)n2C | -0.303 |
| Cc1cc(NC(=O)c2ccc(N3C(=O)CCC3=O)cc2)no1 | 0.412 |
| O=C(Nc1cccc(Cl)c1)Nc1cccc(Cl)c1 | 0.0262 |
